PubChem BioAssay (NCI)
Compounds without any hit were thinned out: in the full panel of roughly 83,000, 20% have a hit.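 Cells were grown in 96-well plates and exposed to the test compound at a single concentration for 48 hours; results are reported as percent growth, with values below 10 considered active.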 Active and inactive are the calls of the source.

Legend:
Test in all cases: NCI-60 one-dose screen, 48 h (100 = growth as untreated, 0 = no growth, -100 = all killed)
SK-MEL-2 melanoma = details: 10 µM unless noted
EKVX NSCLC = details: 10 µM unless noted
SN12C renal = details: 10 µM unless noted
UO-31 renal = details: 10 µM unless noted
TK-10 renal = details: 10 µM unless noted
ACHN renal = details: 10 µM unless noted
CAKI-1 renal = details: 10 µM unless noted
A498 renal = details: 10 µM unless noted
CCRF-CEM leukemia = details: 10 µM unless noted
MOLT-4 leukemia = details: 10 µM unless noted
SR leukemia = details: 10 µM unless noted
RPMI-8226 leukemia = details: 10 µM unless noted
OVCAR-8 ovarian = details: 10 µM unless noted
OVCAR-5 ovarian = details: 10 µM unless noted
OVCAR-4 ovarian = details: 10 µM
SK-OV-3 ovarian = details: 10 µM unless noted
IGROV1 ovarian = details: 10 µM unless noted
OVCAR-3 ovarian = details: 10 µM unless noted
HS 578T breast = details: 10 µM unless noted
NCI/ADR-RES ovarian = details: 10 µM unless noted

Measured: growth

CC/C=C(\C)C(CCC)(CN=O)C(=O)OCC (configuration not stated)
inactive: SK-MEL-2 melanoma 106% | EKVX NSCLC 112% | SN12C renal 108% | UO-31 renal 90.4% | TK-10 renal 103% | ACHN renal 110% | CAKI-1 renal 104% | A498 renal 114% | CCRF-CEM leukemia 101% | MOLT-4 leukemia 90.1% | SR leukemia 87.6% | RPMI-8226 leukemia 96.3% | OVCAR-8 ovarian 105% | OVCAR-5 ovarian 113% | OVCAR-4 ovarian 110% | SK-OV-3 ovarian 99.9% | IGROV1 ovarian 118% | OVCAR-3 ovarian 127% | HS 578T breast 143% | NCI/ADR-RES ovarian 108%

N#Cc1c(N2CCOCC2)nc(=S)[nH]c1-c1ccco1
active: A498 renal -1.37%
inactive: SK-MEL-2 melanoma 37.1% | EKVX NSCLC 48.8% | SN12C renal 77.6% | UO-31 renal 66% | TK-10 renal 47.1% | ACHN renal 64.2% | CAKI-1 renal 58.2% | CCRF-CEM leukemia 49.6% | MOLT-4 leukemia 64.5% | SR leukemia 17.8% | RPMI-8226 leukemia 43% | OVCAR-8 ovarian 80.3% | OVCAR-5 ovarian 69% | OVCAR-4 ovarian 66.2% | SK-OV-3 ovarian 55% | IGROV1 ovarian 20.7% | OVCAR-3 ovarian 64.7% | NCI/ADR-RES ovarian 40.2%

Cc1nn(-c2ccccc2)c(N2CCOCC2)c1-c1nc2ccc([N+](=O)[O-])cc2[nH]1
inactive: SK-MEL-2 melanoma 110% | EKVX NSCLC 106% | SN12C renal 95.2% | UO-31 renal 81.4% | TK-10 renal 100% | ACHN renal 105% | CAKI-1 renal 80% | A498 renal 76.3% | CCRF-CEM leukemia 92.6% | MOLT-4 leukemia 85.7% | SR leukemia 87.2% | RPMI-8226 leukemia 97.6% | OVCAR-8 ovarian 102% | OVCAR-5 ovarian 108% | OVCAR-4 ovarian 98.9% | SK-OV-3 ovarian 135% | IGROV1 ovarian 111% | OVCAR-3 ovarian 110% | NCI/ADR-RES ovarian 105%

NNC(=O)c1ccc(C(=O)NN)cc1
inactive: SK-MEL-2 melanoma 122% | EKVX NSCLC 101% | SN12C renal 109% | UO-31 renal 87.1% | TK-10 renal 105% | ACHN renal 111% | CAKI-1 renal 105% | A498 renal 70.2% | CCRF-CEM leukemia 94.4% | MOLT-4 leukemia 130% | SR leukemia 126% | RPMI-8226 leukemia 104% | OVCAR-8 ovarian 84.9% | OVCAR-5 ovarian 113% | OVCAR-4 ovarian 127% | SK-OV-3 ovarian 119% | IGROV1 ovarian 116% | OVCAR-3 ovarian 112% | HS 578T breast 97.9% | NCI/ADR-RES ovarian 104%

O=S(=O)(c1ccc(N/N=C\c2ccccc2Cl)cc1)c1ccc(N/N=C/c2ccccc2Cl)cc1
active: RPMI-8226 leukemia -16.1%
inactive: SK-MEL-2 melanoma 89.1% | EKVX NSCLC 84.5% | SN12C renal 87.2% | UO-31 renal 63.7% | TK-10 renal 110% | ACHN renal 82.7% | CAKI-1 renal 62.2% | A498 renal 94.2% | CCRF-CEM leukemia 75.9% | MOLT-4 leukemia 65.1% | SR leukemia 88.5% | OVCAR-8 ovarian 86.5% | OVCAR-5 ovarian 82.6% | OVCAR-4 ovarian 84.1% | SK-OV-3 ovarian 98% | IGROV1 ovarian 73.8% | HS 578T breast 83% | NCI/ADR-RES ovarian 84.5%

O=C(Nc1ccc(F)cc1)c1ccccc1
inactive: SK-MEL-2 melanoma 106% | EKVX NSCLC 101% | SN12C renal 102% | UO-31 renal 94.3% | TK-10 renal 95.7% | ACHN renal 101% | CAKI-1 renal 91.6% | A498 renal 92.4% | CCRF-CEM leukemia 100% | MOLT-4 leukemia 97.8% | SR leukemia 88.8% | RPMI-8226 leukemia 102% | OVCAR-8 ovarian 105% | OVCAR-5 ovarian 105% | OVCAR-4 ovarian 100% | SK-OV-3 ovarian 112% | IGROV1 ovarian 110% | HS 578T breast 107% | NCI/ADR-RES ovarian 98.9%

COc1ccc(/C=C/C(=C/c2c(O)[nH]c3cc(Br)ccc23)N=O)cc1
inactive: SK-MEL-2 melanoma 140% | EKVX NSCLC 108% | SN12C renal 102% | UO-31 renal 88.5% | TK-10 renal 148% | ACHN renal 110% | CAKI-1 renal 93.1% | A498 renal 93.6% | CCRF-CEM leukemia 104% | MOLT-4 leukemia 104% | SR leukemia 70.2% | RPMI-8226 leukemia 123% | OVCAR-8 ovarian 104% | OVCAR-5 ovarian 110% | OVCAR-4 ovarian 101% | SK-OV-3 ovarian 114% | IGROV1 ovarian 103% | OVCAR-3 ovarian 114% | NCI/ADR-RES ovarian 111%

COc1cc(C)cc2oc3oc(=O)c(-c4nc5ccccc5s4)cc3c(=O)c12
inactive: SK-MEL-2 melanoma 113% | EKVX NSCLC 105% | SN12C renal 98.4% | UO-31 renal 74.6% | TK-10 renal 101% | ACHN renal 100% | CAKI-1 renal 91.8% | A498 renal 85.1% | CCRF-CEM leukemia 107% | MOLT-4 leukemia 106% | SR leukemia 105% | RPMI-8226 leukemia 94.1% | OVCAR-8 ovarian 86.4% | OVCAR-5 ovarian 89.7% | OVCAR-4 ovarian 96.7% | SK-OV-3 ovarian 111% | IGROV1 ovarian 83.2% | OVCAR-3 ovarian 85.3% | NCI/ADR-RES ovarian 94.4%

CCOC(=O)COc1ccc2c(c1)O/C(=C\c1ccc(O)cc1)C2=O
inactive: SK-MEL-2 melanoma 116% | EKVX NSCLC 104% | SN12C renal 98.7% | UO-31 renal 78.5% | TK-10 renal 106% | ACHN renal 102% | CAKI-1 renal 93.1% | A498 renal 88.6% | CCRF-CEM leukemia 118% | MOLT-4 leukemia 117% | SR leukemia 93.8% | RPMI-8226 leukemia 119% | OVCAR-8 ovarian 105% | OVCAR-5 ovarian 102% | OVCAR-4 ovarian 108% | SK-OV-3 ovarian 117% | IGROV1 ovarian 106% | OVCAR-3 ovarian 106% | NCI/ADR-RES ovarian 108%

COc1ccc(/C=C(/C2=NCCN2)n2ccc3ccccc32)cc1
inactive: SK-MEL-2 melanoma 99.5% | EKVX NSCLC 88.5% | SN12C renal 88.9% | UO-31 renal 52.9% | TK-10 renal 85.8% | ACHN renal 82.9% | CAKI-1 renal 69.7% | A498 renal 89% | CCRF-CEM leukemia 86.2% | MOLT-4 leukemia 93.2% | SR leukemia 79.5% | RPMI-8226 leukemia 93.1% | OVCAR-8 ovarian 97.1% | OVCAR-5 ovarian 90% | OVCAR-4 ovarian 94.8% | SK-OV-3 ovarian 97.1% | IGROV1 ovarian 82.8% | OVCAR-3 ovarian 97.9% | HS 578T breast 84.4% | NCI/ADR-RES ovarian 93%

Cc1ccc2c(n1)C(=O)C(Cl)=C(Nc1ccc(N3CCN(C)CC3)cc1)C2=O
inactive: SK-MEL-2 melanoma 68.4% | TK-10 renal 100% | A498 renal 101% | SK-OV-3 ovarian 89.9% | HS 578T breast 58% | NCI/ADR-RES ovarian 27.6%
active: EKVX NSCLC -81.8% | SN12C renal -88.5% | UO-31 renal -97.4% | ACHN renal -93.8% | CAKI-1 renal -100% | CCRF-CEM leukemia -6.24% | MOLT-4 leukemia -25.6% | SR leukemia -5.05% | RPMI-8226 leukemia -32.6% | OVCAR-8 ovarian -62.6% | OVCAR-5 ovarian -7.55% | OVCAR-4 ovarian -100% | IGROV1 ovarian -83.5% | OVCAR-3 ovarian -100%

CCCCN(CCCC)CC(O)c1ccc(OCc2ccccc2)c2ccccc12 (configuration not stated)
active: SR leukemia 9.33%
inactive: SK-MEL-2 melanoma 99.4% | EKVX NSCLC 75.5% | SN12C renal 94.6% | UO-31 renal 28.9% | TK-10 renal 78.2% | ACHN renal 71.7% | CAKI-1 renal 26.3% | A498 renal 97.2% | CCRF-CEM leukemia 72.7% | MOLT-4 leukemia 15.8% | RPMI-8226 leukemia 77.3% | OVCAR-8 ovarian 89.6% | OVCAR-5 ovarian 98.4% | OVCAR-4 ovarian 93.3% | SK-OV-3 ovarian 92.4% | IGROV1 ovarian 61.8% | OVCAR-3 ovarian 69.2% | NCI/ADR-RES ovarian 77.7%

CCCCCCCCCN(CCCCCCCCC)C(C)C(=O)c1ccc2cc(Br)c3ccccc3c2c1 (configuration not stated)
inactive: SK-MEL-2 melanoma 125% | EKVX NSCLC 72.6% | SN12C renal 79.8% | UO-31 renal 47.2% | TK-10 renal 93.7% | ACHN renal 85.9% | CAKI-1 renal 71.5% | A498 renal 96.8% | CCRF-CEM leukemia 60.6% | MOLT-4 leukemia 86% | RPMI-8226 leukemia 68.7% | OVCAR-8 ovarian 94% | OVCAR-5 ovarian 80.4% | OVCAR-4 ovarian 85.7% | SK-OV-3 ovarian 90.8% | IGROV1 ovarian 75.7% | OVCAR-3 ovarian 89.1% | NCI/ADR-RES ovarian 84.9%
active: SR leukemia 7.35%

CCOc1cccc2c(NC(C)CCCN(CC)CC)c(C)cnc12 (configuration not stated)
inactive: SK-MEL-2 melanoma 105% | EKVX NSCLC 104% | SN12C renal 95.2% | UO-31 renal 73.3% | TK-10 renal 101% | ACHN renal 109% | CAKI-1 renal 103% | A498 renal 97.7% | CCRF-CEM leukemia 108% | MOLT-4 leukemia 93.2% | SR leukemia 96.6% | RPMI-8226 leukemia 107% | OVCAR-8 ovarian 103% | OVCAR-5 ovarian 106% | OVCAR-4 ovarian 108% | SK-OV-3 ovarian 95.8% | IGROV1 ovarian 102% | OVCAR-3 ovarian 110% | NCI/ADR-RES ovarian 114%

COc1cccc(-c2[nH]c(=S)ncc2C(=O)c2ccccc2)c1
inactive: SK-MEL-2 melanoma 99.9% | EKVX NSCLC 86.9% | SN12C renal 94.4% | UO-31 renal 75.9% | TK-10 renal 100% | ACHN renal 91.1% | CAKI-1 renal 58.9% | A498 renal 75% | CCRF-CEM leukemia 93.7% | MOLT-4 leukemia 76.8% | SR leukemia 28.3% | RPMI-8226 leukemia 113% | OVCAR-8 ovarian 97.4% | OVCAR-5 ovarian 93.8% | OVCAR-4 ovarian 94.9% | SK-OV-3 ovarian 107% | IGROV1 ovarian 77.2% | OVCAR-3 ovarian 83.2% | NCI/ADR-RES ovarian 91.8%

CC(C)OC(=O)Nc1cc(F)c(F)cc1F
inactive: SK-MEL-2 melanoma 95.4% | EKVX NSCLC 94.1% | SN12C renal 102% | UO-31 renal 86.1% | TK-10 renal 96.3% | ACHN renal 101% | CAKI-1 renal 97.1% | A498 renal 93.6% | CCRF-CEM leukemia 103% | MOLT-4 leukemia 103% | SR leukemia 102% | RPMI-8226 leukemia 101% | OVCAR-8 ovarian 100% | OVCAR-5 ovarian 93.5% | OVCAR-4 ovarian 103% | SK-OV-3 ovarian 100% | IGROV1 ovarian 95.5% | HS 578T breast 101% | NCI/ADR-RES ovarian 102%

COc1cc2c(cc1OCCCCCOc1ccc(-n3c(C)nc4ccccc4c3=O)cc1)N=C[C@@H]1CCCN1C2=O
active: SK-MEL-2 melanoma -8.38% | EKVX NSCLC -26.5% | UO-31 renal 2.91% | TK-10 renal -28.2% | ACHN renal 9.23% | CAKI-1 renal 4.3% | A498 renal -71.9% | CCRF-CEM leukemia -38.3% | MOLT-4 leukemia -31.2% | SR leukemia -25.4% | RPMI-8226 leukemia -35% | OVCAR-8 ovarian 9.85% | OVCAR-4 ovarian -27.8% | SK-OV-3 ovarian -0.258% | IGROV1 ovarian -28.7% | OVCAR-3 ovarian -15.8% | NCI/ADR-RES ovarian -14.6%
inactive: SN12C renal 12.7% | OVCAR-5 ovarian 10.5%
